# Compound activity as filed in PubChem.
# Most compounds without a hit are left out; they make up all but 12% or so of the library.
# Lassa entry inh: inhibitors of Lassa virus binding or cell entry | Potency, µM (doses to about 37.9 µM), for the others: at the highest dose activity change, negative = inhibition, most hits filed as inhibitors | Lassa virus pseudotype entry inhibition, cell reporter | hit rate 1.2% among 300,000; calls by dose curve; tested in HEK293 cells; further: potency means the concentration at half of the fitted maximal effect; on the % scale 0 is the no-effect control and ±100 the full control effect; nearly all actives have a fitted effect of over 50% in size
# MARV entry inh: Marburg virus entry inhibition; hit rate 1.8% among 300,000; Potency, µM (series often up to 37.8 µM), for inactives: top-dose activity change, negative = inhibition, usual class: inhibitors; Marburg virus pseudotyped entry inhibition, cell reporter; AID 540276; calls by dose curve; tested in HEK293 cells; further: potency means the concentration at half of the fitted maximal effect; on the % scale 0 is the no-effect control and ±100 the full control effect
# CHX counter: counter-screen hit for Shiga toxin inhibitors, cycloheximide; cell reporter, cycloheximide protein synthesis inhibition counterscreen; max response, %; hit rate 12% among 300,000; in the data active means max response mostly above about 13%, no sharp cut-off; inactive means mostly below about 14%; further: read at 38.3 µM for the half of the compounds with a filed dose; 0% is about no effect
# Shiga inhibitor: inhibitors of Shiga toxin in Vero cells. Vero cells, Shiga toxin protein synthesis inhibition reporter. inhibition, % at 38.7 µM. hit rate 9.2% among 290,000. AID 2315; in the data active means inhibition mostly above about 28%, no sharp cut-off; inactive means mostly below about 43%; further: 0% is about no effect
# Active calls of the source: *; ? = inconclusive; . = no result given; [ ] = another dose, or the depositor's remark.
SMILES,Lassa entry inh,MARV entry inh,CHX counter,Shiga inhibitor
COc1cc(NC(=O)COC(=O)CCOc2ccc(C)cc2)cc(OC)c1,?,26%,-3,-1
COc1ccc(CCNC(=O)CNCC2CCCCC2)cc1OC,.,.,-1,22
CCCc1[nH]n(-c2nc3ccccc3s2)c(=O)c1C=NCCN1CCOCC1,0%,3%,17,28
COc1ccc(Cl)cc1N1C(=O)/C(=C/c2sccc2C)N=C1SCC(=O)NC1CC1,?,10µM*,.,.
N#C/C(=C/c1cccc([N+](=O)[O-])c1)C(=O)Nc1ccccc1O,.,.,13*,22
COc1cccc(C2=NOC(C(=O)Nc3cccc(C(C)=O)c3)C2)c1OC (stereo not given),?,?,-3,-19
CCN(C(=O)Cc1cccs1)c1nnc(-c2cccnc2)s1,6%,0%,28*,48*
CN(C)S(=O)(=O)c1cccc(C(=O)N=C2N=C3C=CC(Cl)=CN3Cc3ccccc32)c1,-25%,0%[46.1 µM],53*,130*
Cc1cc(=O)oc2cc(NC(=O)c3ccnn3C)ccc12,28%[46.1 µM],3%[46.1 µM],17*,26
O=C(CSc1ccc(-c2cccs2)nn1)c1cccs1,18%[46.1 µM],15%[46.1 µM],46*,104*
CN(C)c1oc(-c2ccc(COc3ccccc3)o2)nc1C#N,-7%[46.1 µM],13%[46.1 µM],.,.
Cc1cc(=O)oc2c(C)c(OC(C)C(=O)Nc3ccc(N4CCC(C)CC4)cc3)ccc12 (stereo not given),.,.,-2,-12
Cn1nnc(NC(=S)NC(=O)/C=C/c2ccco2)n1,0%,15%[46.1 µM],2,-4
Cc1cc2oc(=O)cc(CSc3nnc(C)n3N)c2cc1C(C)C,7%,11%[46.1 µM],1,-42
O=C(Nc1ccc(F)cc1F)NC1CCCCCCC1,?,6%[46.1 µM],37*,96*
COC(=O)c1sc(NC(=O)c2c(C)noc2C)nc1C,.,.,2,8
CCN1CCC(N(Cc2ccc3c(c2)OCO3)C(=O)Nc2cc(F)ccc2F)CC1,-18%[46.1 µM],.,.,.
COc1ccc(/C=N/NC(=O)c2ccc(COc3cccc4cccnc34)cc2)cc1O,?,?,13*,32*
COc1ccc(/C=N/N(C(C)=O)c2nc(-c3ccc(C)cc3)cs2)cc1,?,?,-1,22
CCOC(=O)c1ccc2[nH]c3ccccc3c2c1,.,.,37*,63*
O=C1COc2ccc(C(=O)COc3ccc([N+](=O)[O-])cc3)cc2N1,-26%[46.1 µM],-22%[46.1 µM],11,22
O=C(N/N=C/C=C/c1ccccc1)c1n[nH]c2c1CCC2,-5%,?,15*,21
Cc1ccc(C(=O)N(C)CC(=O)Nc2ccc(F)c(F)c2F)o1,1%,13%,6,15
Clc1nc2c(ccc3ccccc32)[nH]1,.,.,41*,71*
COc1ccc(C(=O)Nc2nnc(-c3ccccc3)s2)cc1,9%,-14%,12,4
SMILES,Lassa entry inh,MARV entry inh,CHX counter,Shiga inhibitor
COc1ccccc1N1CCN(C(=O)c2oc3ccccc3c2C)CC1,?,?,6,12
c1cncc(-c2nnc(-c3cccnc3)nn2)c1,?,?,1,0
CCC(C)/C(C)=N/NC(=O)c1ccccc1OCCOc1ccccc1 (stereo not given),12%[46.1 µM],?,0,18
Cc1ccc(-n2ncc3c(Nc4cccc(C)c4)ncnc32)cc1,-4%[46.1 µM],.,.,.
COc1ccc2c(c1)c(=O)c(C(=O)c1ccc(F)cc1)cn2CC(=O)Nc1ccc2c(c1)OCO2,-17%[46.1 µM],-3%[46.1 µM],.,.
CCc1cc2c(SCC(=O)O)ncnc2s1,-4%,1%,5,-17
CCOc1ccccc1NC(=O)CNS(=O)(=O)c1ccc2nc(C)sc2c1,-26%[46.1 µM],?,-2,27
Cc1ccc(NC(=O)c2nc[nH]c2C(=O)NCC(=O)OC(C)(C)C)cc1,.,.,-3,-4
COc1ccc(O)c(C(=O)c2cnc3nc4ccccc4n3c2)c1,1%,?,2,-1
COc1cccc(NC(=O)c2cc3cccc(OC)c3o/c2=N\O)c1,.,.,81*,109*
Cc1ccc(C(NC(=O)NN2CCN(C)CC2)C(Cl)Cl)cc1F (stereo not given),10%[46.1 µM],-4%[46.1 µM],32*,79*
CCC(C)N(C(=O)Cn1nnc2ccccc21)C(C(=O)Nc1ccc(F)cc1)c1cccc(OC)c1 (stereo not given),?,?,-2,-10
COc1cc(N/N=C/c2ccccc2O)ncn1,?,?,28*,33*
COCCCNC(=O)c1ccc(-n2c(-c3ccccc3)cc3c2CCCCC3)cc1,-22%[46.1 µM],.,23*,103*
COc1ccc(N(C(=O)c2cnccn2)C(C(=O)NC2CCCCC2)c2ccccc2)cc1 (stereo not given),?,8%[46.1 µM],6,-20
COc1cc2ccccc2cc1C(=O)Nc1ccc(Br)cn1,.,.,25*,86
